Consider 39 compounds from the antibiotic and cytotoxicity screens of Wong et al. (2023).

The structures appear in SMILES notation. Screen size: about 39,000 compounds; about 3,300 (8.5%) were called active. This excerpt belongs to a sample that is enriched for actives.

The subject of the experiment is HepG2. In words: cytotoxicity call (relative viability < 0.9). As to conditions: 10 µM.
With `C[C@H](CO)N1C[C@H](C)[C@H](CN(C)S(C)(=O)=O)Oc2c(NC(=O)Nc3ccccc3)cccc2C1=O`, the cytotoxicity call was “inactive”.
As for `NCc1c[nH]nc1-c1ccccc1`, the entry is “inactive”.
`Nc1cc(F)ccc1CO`: the cytotoxicity call was “inactive”.
As for `Cc1cc(C(=O)Nc2cccc3c2O[C@@H](CN(C)Cc2ccccc2)[C@@H](C)CN([C@H](C)CO)C3=O)n(C)n1`, the cytotoxicity call is “inactive”.
Consider `COc1ccc2c3c([nH]c2c1)[C@H](CO)N(Cc1ccncc1)C[C@]13CCN(CC1)Cc1ccc(cc1)-c1ccccn1`, for which the cytotoxicity call is “inactive”.
Consider `Cc1ccc(S(=O)(=O)Nc2ccc3c(c2)C(=O)N([C@@H](C)CO)C[C@H](C)[C@@H](CN(C)C(=O)Nc2ccc(C(F)(F)F)cc2)OCCCC[C@H](C)O3)cc1`, for which the cytotoxicity call is “active”.
`C[C@@H]1CN([C@@H](C)CO)C(=O)Cc2cc(NC(=O)Nc3ccc4c(c3)OCO4)ccc2O[C@@H]1CN(C)Cc1ccc(Oc2ccccc2)cc1`: the cytotoxicity call is “active”.
With `Cc1ccc(S(=O)(=O)N(C)C[C@@H]2Oc3ncc(C#CCC(C)C)cc3C(=O)N([C@@H](C)CO)C[C@H]2C)cc1`, the cytotoxicity call is “active”.
Take `C[C@@H]1CN([C@@H](C)CO)C(=O)c2cc(NC(=O)Nc3ccc(C(F)(F)F)cc3)ccc2O[C@@H]1CN(C)Cc1ccc(Cl)c(Cl)c1`: the cytotoxicity call was “active”.
As for `C[C@@H]1CN([C@@H](C)CO)C(=O)c2cccc(NS(=O)(=O)c3ccc(Cl)cc3)c2O[C@H]1CN(C)Cc1ccc(C(=O)Nc2ccccc2N)cc1`, the entry is “inactive”; as for `C[C@H](CO)N1C[C@H](C)[C@H](CN(C)Cc2ccc(Oc3ccccc3)cc2)Oc2ccc(NC(=O)Nc3ccc(C(F)(F)F)cc3)cc2C1=O`, “active”.
As for `C[C@H]1CCCCO[C@H](CN(C)S(=O)(=O)c2ccc(F)cc2)[C@@H](C)CN([C@@H](C)CO)C(=O)c2cc(NC(=O)NC3CCCCC3)ccc2O1`, the entry is “inactive”.
For the compound `CN(C)CCOc1c(Br)cc(/C=C/C(=O)NCCCOc2c(Br)cc(CCN(C)C)cc2Br)cc1Br`, the cytotoxicity call is “active”.
As for `C[C@@H]1CN([C@H](C)CO)C(=O)c2cc(NC(=O)Nc3cccc4ccccc34)ccc2O[C@H]1CN(C)Cc1ccncc1`, the entry is “inactive”.
As for `C=CCN1C(=O)[C@@]2(O[C@@H](CCn3cc(CCO)nn3)[C@H]([Si](C)(C)c3ccc(OC)cc3)[C@H]2C)c2cc(N3CCC3=O)ccc21`, the entry is “inactive”; as for `C[C@@H]1CN([C@@H](C)CO)C(=O)Cc2cc(NC(=O)CCC(F)(F)F)ccc2O[C@@H]1CN(C)S(=O)(=O)c1cn(C)cn1`, “inactive”.
As for `COc1ccc(C(=O)NCC#N)cc1`, the entry is “inactive”; as for `C[C@H]1CN([C@@H](C)CO)C(=O)c2cc(NS(C)(=O)=O)ccc2O[C@H]1CN(C)C(=O)Nc1ccc(F)cc1`, “inactive”; as for `CC(C)NC(=O)N(C)C[C@H]1Oc2ccc(NC(=O)Cn3cnnn3)cc2CC(=O)N([C@H](C)CO)C[C@H]1C`, “inactive”.
With `C[C@H](CO)N1C[C@H](C)[C@H](CN(C)C(=O)CCCN(C)C)OCc2cn(nn2)CCCC1=O`, the cytotoxicity call is “inactive”.
As for `COc1ccc(NC(=O)Nc2ccc3c(c2)CC(=O)N([C@@H](C)CO)C[C@H](C)[C@@H](CN(C)C(=O)Nc2ccc(C(F)(F)F)cc2)O3)cc1`, the entry is “inactive”; as for `C[C@@H]1CN([C@H](C)CO)C(=O)c2cccc(NC(=O)Nc3ccc4c(c3)OCO4)c2O[C@@H]1CN(C)Cc1ccc(Oc2ccccc2)cc1`, “inactive”; as for `CCN([NH2+][O-])c1ccc(O)c(O)c1`, “inactive”.
For `CC(C)NC(=O)N(C)C[C@@H]1Oc2c(NC(=O)Nc3ccc4c(c3)OCO4)cccc2C(=O)N([C@@H](C)CO)C[C@@H]1C`, the cytotoxicity call was “inactive”.
In the case of `C[C@@H]1CCCCO[C@H](CN(C)S(=O)(=O)c2ccc(Cl)cc2)[C@@H](C)CN([C@H](C)CO)C(=O)c2cc(NC(=O)Nc3cccc4ccccc34)ccc2O1`, the cytotoxicity call is “inactive”.
With `C[C@@H]1CN([C@H](C)CO)C(=O)c2cc(NS(=O)(=O)c3cccs3)ccc2O[C@H]1CN(C)S(=O)(=O)c1ccc(F)cc1`, the cytotoxicity call is “inactive”.
As for `Cc1ccc(S(=O)(=O)Nc2ccc3c(c2)C(=O)N([C@@H](C)CO)C[C@H](C)[C@H](CN(C)CC2CCCCC2)OCCCC[C@@H](C)O3)cc1`, the entry is “inactive”; as for `O=C(C[C@@H]1C[C@@H]2c3cc(NC(=O)c4ccc5c(c4)OCO5)ccc3O[C@@H]2[C@H](CO)O1)NCCN1CCCCC1`, “inactive”; as for `COc1ccc(CN(C)C[C@H]2OCCCC[C@@H](C)Oc3ccc(NC(=O)Nc4ccccc4)cc3C(=O)N([C@@H](C)CO)C[C@H]2C)cc1`, “active”.
With `CO[C@@H]1CN(C)C(=O)c2cc(NC(=O)NC3CCCCC3)ccc2OC[C@@H](C)N(CCc2ccccc2)C[C@@H]1C`, the cytotoxicity call was “inactive”.
Turning to `C[C@@H]1CCCCO[C@@H](CN(C)S(C)(=O)=O)[C@H](C)CN([C@@H](C)CO)C(=O)c2cc(NS(=O)(=O)c3ccc(F)cc3)ccc2O1`, the cytotoxicity call is “inactive”.
Take `CO[C@H]1CN(C)C(=O)c2ccc(NS(=O)(=O)c3cn(C)cn3)cc2OC[C@H](C)N(Cc2cccc(F)c2)C[C@H]1C`: the cytotoxicity call is “inactive”.
Regarding `COc1cccc(NC(=O)N(C)C[C@@H]2Oc3ncc(C#Cc4cccnc4)cc3C(=O)N([C@@H](C)CO)C[C@H]2C)c1`, the cytotoxicity call was “inactive”.
For `Cc1ccc(S(=O)(=O)Nc2ccc3c(c2)CC(=O)N([C@@H](C)CO)C[C@H](C)[C@H](CN(C)Cc2ccc(-c4ccccc4)cc2)O3)cc1`, the cytotoxicity call is “inactive”.
With `C[C@H](CO)N1C[C@H](C)[C@H](CN(C)C(=O)Nc2ccc(C(F)(F)F)cc2)Oc2ccc(NC(=O)Nc3ccc(C(F)(F)F)cc3)cc2CC1=O`, the cytotoxicity call is “active”.
As for `C[C@@H]1CN([C@H](C)CO)C(=O)c2cc(NC(=O)c3ccccc3)ccc2O[C@@H](C)CCCCO[C@@H]1CN(C)Cc1ccc2c(c1)OCO2`, the entry is “active”.
As for `O=C(c1cn(Cc2cncn2Cc2ccc(Br)cc2)cc1-c1cccc2ccccc12)N1CCOCC1`, the entry is “active”; as for `CC(C)(C)[S@@](=O)N1Cc2cc(C(=O)N[C@H]3CCN(Cc4ccccc4)C3)nc(-c3cccc(-c4cccnc4)c3)c2[C@H]1CCO`, “inactive”.
As for `Cc1ccc(S(=O)(=O)Nc2ccc3c(c2)C(=O)N([C@@H](C)CO)C[C@H](C)[C@@H](CN(C)Cc2ccc(C(F)(F)F)cc2)OCCCC[C@H](C)O3)cc1`, the entry is “active”.
